Measurements as given in paper PMC7862700, “An all-to-all approach to the identification of sequence-specific readers for epigenetic DNA modifications on cytosine”.

How the values were obtained:
Test in all cases: DAPPL (digital affinity profiling via proximity ligation, sequencing); 10 mM Tris-HCl pH 7.5, 50 mM NaCl, 1 mM DTT, 4% glycerol, room temperature, 30 min; GST-TFs on glutathione beads, 16-mer random dsDNA library, 0.1% formaldehyde crosslink after washing; high values mean tight binding
FLI1 = biological target: T1, FLI1 (Homo sapiens, UniProt Q01543 1-452); conditions: protein: recombinant; tags: N-terminal GST; dsDNA, one strand shown
T1 sequence: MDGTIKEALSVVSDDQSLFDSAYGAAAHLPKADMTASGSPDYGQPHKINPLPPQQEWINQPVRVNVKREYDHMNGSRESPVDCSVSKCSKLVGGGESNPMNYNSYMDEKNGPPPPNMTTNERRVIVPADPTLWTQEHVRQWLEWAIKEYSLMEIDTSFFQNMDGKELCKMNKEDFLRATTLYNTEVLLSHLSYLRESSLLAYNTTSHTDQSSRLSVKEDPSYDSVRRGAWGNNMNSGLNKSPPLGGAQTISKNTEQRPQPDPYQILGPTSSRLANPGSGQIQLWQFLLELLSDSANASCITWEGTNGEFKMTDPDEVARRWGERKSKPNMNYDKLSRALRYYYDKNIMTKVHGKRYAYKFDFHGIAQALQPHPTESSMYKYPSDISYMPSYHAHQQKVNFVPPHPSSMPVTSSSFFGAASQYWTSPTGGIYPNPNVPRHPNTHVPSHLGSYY
Outline: (§1)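 GST fusions of human transcription factors were expressed in yeast and captured with glutathione beads. Once given DNA barcodes and pooled alongside a tag-only sample, they were incubated for 30 min at room temperature with 200 nmole of a random double-stranded 16-mer DNA library in Tris/NaCl/DTT/glycerol buffer, then washed, crosslinked (0.1% formaldehyde), proximity-ligated, PCR-amplified and sequenced on an Illumina NextSeq500. The binding signal of each hexamer is its read frequency for a factor divided by its frequency for the tag-only sample.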

ELK1 = biological target: T2, ELK1 (Homo sapiens, UniProt P19419 1-428); conditions: protein: recombinant; tags: N-terminal GST; dsDNA, one strand shown
T2 sequence: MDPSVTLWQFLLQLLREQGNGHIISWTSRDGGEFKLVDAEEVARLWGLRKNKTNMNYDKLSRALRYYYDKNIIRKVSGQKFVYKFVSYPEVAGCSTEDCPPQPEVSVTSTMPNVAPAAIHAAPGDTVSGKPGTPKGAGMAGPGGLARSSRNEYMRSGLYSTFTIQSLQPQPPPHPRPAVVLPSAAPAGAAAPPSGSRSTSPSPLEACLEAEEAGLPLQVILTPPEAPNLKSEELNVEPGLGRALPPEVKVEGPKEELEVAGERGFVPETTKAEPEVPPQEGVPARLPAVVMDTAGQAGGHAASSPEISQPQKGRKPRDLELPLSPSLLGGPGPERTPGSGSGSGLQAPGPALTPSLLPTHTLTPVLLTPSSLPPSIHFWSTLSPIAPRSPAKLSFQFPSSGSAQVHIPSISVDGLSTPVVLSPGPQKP
Outline: as §1

GABPA = biological target: T3, GABPA (Homo sapiens, UniProt Q06546 1-454); conditions: protein: recombinant; tags: N-terminal GST; dsDNA, one strand shown
T3 sequence: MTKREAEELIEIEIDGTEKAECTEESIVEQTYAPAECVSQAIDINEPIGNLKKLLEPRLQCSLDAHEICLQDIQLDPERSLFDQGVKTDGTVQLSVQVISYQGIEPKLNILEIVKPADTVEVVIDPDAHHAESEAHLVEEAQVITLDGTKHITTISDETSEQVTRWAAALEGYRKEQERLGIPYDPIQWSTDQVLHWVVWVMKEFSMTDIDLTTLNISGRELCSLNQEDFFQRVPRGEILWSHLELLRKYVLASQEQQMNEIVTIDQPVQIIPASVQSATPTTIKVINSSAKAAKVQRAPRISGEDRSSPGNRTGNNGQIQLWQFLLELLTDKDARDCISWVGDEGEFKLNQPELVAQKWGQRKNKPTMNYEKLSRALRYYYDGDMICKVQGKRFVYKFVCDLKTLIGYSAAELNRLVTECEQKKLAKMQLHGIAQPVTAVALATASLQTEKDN
Outline: as §1

ERG = biological target: T4, ERG (Homo sapiens, UniProt P11308 1-479); conditions: protein: recombinant; tags: N-terminal GST; dsDNA, one strand shown
T4 sequence: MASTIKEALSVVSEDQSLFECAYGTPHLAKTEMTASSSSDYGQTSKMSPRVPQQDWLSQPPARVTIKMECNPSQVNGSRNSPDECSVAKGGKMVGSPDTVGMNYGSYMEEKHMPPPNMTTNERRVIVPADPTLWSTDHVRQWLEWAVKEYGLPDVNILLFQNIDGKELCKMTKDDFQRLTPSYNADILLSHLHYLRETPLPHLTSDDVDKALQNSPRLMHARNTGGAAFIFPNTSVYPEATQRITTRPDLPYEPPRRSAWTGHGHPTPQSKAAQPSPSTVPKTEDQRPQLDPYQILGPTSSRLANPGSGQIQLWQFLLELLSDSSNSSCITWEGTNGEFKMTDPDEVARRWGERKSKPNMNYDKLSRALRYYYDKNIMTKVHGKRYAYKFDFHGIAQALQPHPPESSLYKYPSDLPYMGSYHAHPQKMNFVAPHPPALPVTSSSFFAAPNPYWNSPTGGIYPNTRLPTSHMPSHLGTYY
Outline: as §1

ELF1 = ELF1 (Homo sapiens, UniProt P32519 1-619); conditions: protein: recombinant; tags: N-terminal GST; dsDNA, one strand shown
Sequence of ELF1 (P32519 whole entry): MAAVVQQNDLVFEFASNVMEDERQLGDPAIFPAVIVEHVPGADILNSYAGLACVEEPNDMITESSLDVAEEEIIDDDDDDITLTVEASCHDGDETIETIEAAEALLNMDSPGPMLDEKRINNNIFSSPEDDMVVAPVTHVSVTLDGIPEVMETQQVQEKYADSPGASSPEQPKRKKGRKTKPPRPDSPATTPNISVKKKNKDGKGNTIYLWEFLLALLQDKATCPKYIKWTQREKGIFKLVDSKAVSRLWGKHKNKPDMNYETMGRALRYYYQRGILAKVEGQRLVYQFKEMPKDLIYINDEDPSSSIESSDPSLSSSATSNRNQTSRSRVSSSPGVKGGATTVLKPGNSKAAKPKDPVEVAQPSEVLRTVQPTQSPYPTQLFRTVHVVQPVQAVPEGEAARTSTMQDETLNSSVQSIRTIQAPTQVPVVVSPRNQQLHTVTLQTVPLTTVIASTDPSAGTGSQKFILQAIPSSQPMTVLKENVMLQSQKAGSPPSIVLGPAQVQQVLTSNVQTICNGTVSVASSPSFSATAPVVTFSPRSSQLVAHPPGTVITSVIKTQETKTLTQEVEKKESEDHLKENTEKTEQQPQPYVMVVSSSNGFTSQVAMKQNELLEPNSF
Outline: as §1

EHF = biological target: T5, EHF (Homo sapiens, UniProt Q9NZC4 1-300); conditions: protein: recombinant; tags: N-terminal GST; dsDNA, one strand shown
T5 sequence: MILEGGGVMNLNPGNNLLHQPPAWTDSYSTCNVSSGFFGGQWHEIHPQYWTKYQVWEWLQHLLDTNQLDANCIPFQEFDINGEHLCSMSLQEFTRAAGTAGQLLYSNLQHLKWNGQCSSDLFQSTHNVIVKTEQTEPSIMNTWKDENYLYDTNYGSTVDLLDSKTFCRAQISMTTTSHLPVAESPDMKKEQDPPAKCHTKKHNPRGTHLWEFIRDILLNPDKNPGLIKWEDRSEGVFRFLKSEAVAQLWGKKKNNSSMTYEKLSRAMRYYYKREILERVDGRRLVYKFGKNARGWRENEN
Outline: as §1

SPI1 = SPI1 (Homo sapiens, UniProt P17947 1-270); conditions: protein: recombinant; tags: N-terminal GST; dsDNA, one strand shown
Outline: as §1

SPIB = SPIB (Homo sapiens, UniProt Q01892 1-262); conditions: protein: recombinant; tags: N-terminal GST; dsDNA, one strand shown
Sequence of SPIB (Q01892 whole entry): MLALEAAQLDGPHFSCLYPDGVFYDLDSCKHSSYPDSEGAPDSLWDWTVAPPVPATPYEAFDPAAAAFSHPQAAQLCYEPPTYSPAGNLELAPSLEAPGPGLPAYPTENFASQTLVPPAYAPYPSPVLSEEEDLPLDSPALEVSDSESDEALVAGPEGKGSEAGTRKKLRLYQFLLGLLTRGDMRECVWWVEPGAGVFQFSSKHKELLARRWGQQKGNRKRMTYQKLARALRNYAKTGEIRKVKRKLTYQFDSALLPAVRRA
Outline: as §1

ELK3 = biological target: T6, ELK3 (Homo sapiens, UniProt P41970 1-407); conditions: protein: recombinant; tags: N-terminal GST; dsDNA, one strand shown
T6 sequence: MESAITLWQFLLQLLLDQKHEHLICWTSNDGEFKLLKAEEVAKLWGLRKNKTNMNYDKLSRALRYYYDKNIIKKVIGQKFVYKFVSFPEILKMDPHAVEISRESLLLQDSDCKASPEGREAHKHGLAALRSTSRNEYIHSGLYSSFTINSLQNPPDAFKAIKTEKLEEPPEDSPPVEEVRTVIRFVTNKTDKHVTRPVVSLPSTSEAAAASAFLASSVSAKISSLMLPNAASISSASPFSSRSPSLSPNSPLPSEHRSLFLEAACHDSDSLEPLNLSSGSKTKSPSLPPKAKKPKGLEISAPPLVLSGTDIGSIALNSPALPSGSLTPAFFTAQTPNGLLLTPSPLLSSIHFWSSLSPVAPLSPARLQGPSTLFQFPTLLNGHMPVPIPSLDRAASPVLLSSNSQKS
Outline: as §1

FEV = biological target: T7, FEV (Homo sapiens, UniProt Q99581 1-238); conditions: protein: recombinant; tags: N-terminal GST; dsDNA, one strand shown
T7 sequence: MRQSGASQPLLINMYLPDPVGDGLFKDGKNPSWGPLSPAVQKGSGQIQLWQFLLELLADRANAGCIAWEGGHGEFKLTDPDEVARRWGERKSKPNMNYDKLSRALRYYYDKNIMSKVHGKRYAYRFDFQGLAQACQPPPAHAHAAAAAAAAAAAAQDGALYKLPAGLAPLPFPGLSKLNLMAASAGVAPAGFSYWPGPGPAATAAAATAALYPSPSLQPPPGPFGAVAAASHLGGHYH
Outline: as §1

ETV5 = ETV5 (Homo sapiens, UniProt P41161 1-510); conditions: protein: recombinant; tags: N-terminal GST; dsDNA, one strand shown
Sequence of ETV5 (P41161 whole entry): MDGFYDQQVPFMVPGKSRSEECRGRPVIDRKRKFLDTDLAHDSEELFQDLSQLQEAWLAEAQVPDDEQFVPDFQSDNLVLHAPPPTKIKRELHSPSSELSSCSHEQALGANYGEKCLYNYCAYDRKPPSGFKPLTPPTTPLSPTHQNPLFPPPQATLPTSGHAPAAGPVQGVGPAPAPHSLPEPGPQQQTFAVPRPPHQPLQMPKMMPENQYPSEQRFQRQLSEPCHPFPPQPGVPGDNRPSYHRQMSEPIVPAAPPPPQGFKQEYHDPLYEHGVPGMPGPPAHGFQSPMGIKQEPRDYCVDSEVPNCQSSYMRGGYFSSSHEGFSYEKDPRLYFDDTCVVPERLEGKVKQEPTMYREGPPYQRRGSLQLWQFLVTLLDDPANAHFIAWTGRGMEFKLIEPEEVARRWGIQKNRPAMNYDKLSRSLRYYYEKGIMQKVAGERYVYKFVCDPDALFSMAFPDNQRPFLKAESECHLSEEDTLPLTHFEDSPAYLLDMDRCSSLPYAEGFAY
Outline: as §1

HSF1 = HSF1 (Homo sapiens, UniProt Q00613 1-529); conditions: protein: recombinant; tags: N-terminal GST; chain copies: 3; dsDNA, one strand shown
Sequence of HSF1 (Q00613 whole entry): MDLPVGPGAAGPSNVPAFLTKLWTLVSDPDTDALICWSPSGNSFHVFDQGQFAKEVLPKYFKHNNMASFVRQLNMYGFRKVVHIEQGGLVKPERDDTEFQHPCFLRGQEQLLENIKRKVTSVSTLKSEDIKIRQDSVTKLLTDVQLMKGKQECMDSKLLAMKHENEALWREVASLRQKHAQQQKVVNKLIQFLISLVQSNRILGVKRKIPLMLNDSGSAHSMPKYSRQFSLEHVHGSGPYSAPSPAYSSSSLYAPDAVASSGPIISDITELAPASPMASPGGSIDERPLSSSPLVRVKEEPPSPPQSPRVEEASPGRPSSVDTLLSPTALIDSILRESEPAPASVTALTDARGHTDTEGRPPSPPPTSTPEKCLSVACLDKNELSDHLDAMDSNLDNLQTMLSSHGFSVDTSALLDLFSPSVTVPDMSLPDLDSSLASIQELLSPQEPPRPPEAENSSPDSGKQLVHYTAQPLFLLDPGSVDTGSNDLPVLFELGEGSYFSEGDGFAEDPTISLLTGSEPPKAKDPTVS
Outline: as §1

SPIC = biological target: T8, SPIC (Homo sapiens, UniProt Q8N5J4 1-248); conditions: protein: recombinant; tags: N-terminal GST; dsDNA, one strand shown
T8 sequence: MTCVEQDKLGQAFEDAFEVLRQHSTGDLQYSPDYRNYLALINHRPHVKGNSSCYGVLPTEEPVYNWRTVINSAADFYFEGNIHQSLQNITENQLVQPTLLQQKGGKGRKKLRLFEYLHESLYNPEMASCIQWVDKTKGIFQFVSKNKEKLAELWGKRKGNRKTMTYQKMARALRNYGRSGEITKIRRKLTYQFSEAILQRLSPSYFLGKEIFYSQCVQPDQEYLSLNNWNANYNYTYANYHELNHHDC
Outline: as §1

ELF4 = ELF4 (Homo sapiens, UniProt Q99607 1-663); conditions: protein: recombinant; tags: N-terminal GST; dsDNA, one strand shown
Sequence of ELF4 (Q99607 whole entry): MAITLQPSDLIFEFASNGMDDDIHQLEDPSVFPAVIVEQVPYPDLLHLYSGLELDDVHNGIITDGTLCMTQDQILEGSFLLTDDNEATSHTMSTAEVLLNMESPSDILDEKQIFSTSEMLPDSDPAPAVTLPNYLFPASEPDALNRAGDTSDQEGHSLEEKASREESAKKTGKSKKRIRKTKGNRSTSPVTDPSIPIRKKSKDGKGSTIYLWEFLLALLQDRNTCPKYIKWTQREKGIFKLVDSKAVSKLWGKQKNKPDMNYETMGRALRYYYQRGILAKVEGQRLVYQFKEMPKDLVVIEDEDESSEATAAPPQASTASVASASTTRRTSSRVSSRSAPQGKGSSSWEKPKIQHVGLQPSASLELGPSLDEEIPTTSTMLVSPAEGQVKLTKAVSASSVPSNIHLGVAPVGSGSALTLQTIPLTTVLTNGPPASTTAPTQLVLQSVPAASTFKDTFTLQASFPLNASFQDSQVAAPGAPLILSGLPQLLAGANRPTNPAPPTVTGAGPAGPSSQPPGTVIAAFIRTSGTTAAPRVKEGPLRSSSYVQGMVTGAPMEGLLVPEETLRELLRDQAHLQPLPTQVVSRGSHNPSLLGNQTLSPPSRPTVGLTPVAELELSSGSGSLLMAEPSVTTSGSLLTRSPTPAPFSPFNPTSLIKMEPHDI
Outline: as §1

ELK4 = biological target: T9, ELK4 (Homo sapiens, UniProt P28324-2 1-405); conditions: protein: recombinant; tags: N-terminal GST; dsDNA, one strand shown
T9 sequence: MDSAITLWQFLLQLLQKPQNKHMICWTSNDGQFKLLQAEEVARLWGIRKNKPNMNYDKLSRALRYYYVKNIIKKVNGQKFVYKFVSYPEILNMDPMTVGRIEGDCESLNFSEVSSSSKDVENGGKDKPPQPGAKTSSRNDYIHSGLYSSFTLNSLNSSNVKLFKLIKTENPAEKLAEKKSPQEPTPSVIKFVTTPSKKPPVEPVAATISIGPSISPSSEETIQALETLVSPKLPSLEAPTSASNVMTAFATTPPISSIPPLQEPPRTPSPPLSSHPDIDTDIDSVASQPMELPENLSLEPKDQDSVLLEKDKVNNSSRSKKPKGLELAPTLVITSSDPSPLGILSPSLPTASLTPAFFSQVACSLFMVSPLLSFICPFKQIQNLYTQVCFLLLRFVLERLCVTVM
Outline: as §1

ETV2 = biological target: T10, ETV2 (Homo sapiens, UniProt O00321 1-342); conditions: protein: recombinant; tags: N-terminal GST; dsDNA, one strand shown
T10 sequence: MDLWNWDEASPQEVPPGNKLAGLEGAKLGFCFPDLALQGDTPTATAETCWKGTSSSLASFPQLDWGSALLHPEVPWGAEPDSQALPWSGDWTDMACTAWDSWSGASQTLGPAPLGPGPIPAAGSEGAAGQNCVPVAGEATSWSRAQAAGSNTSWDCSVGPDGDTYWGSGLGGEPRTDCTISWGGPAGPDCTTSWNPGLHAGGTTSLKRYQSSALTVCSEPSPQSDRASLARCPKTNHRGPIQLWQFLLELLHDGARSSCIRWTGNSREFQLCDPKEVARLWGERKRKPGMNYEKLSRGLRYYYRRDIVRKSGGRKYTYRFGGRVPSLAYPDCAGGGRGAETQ
Outline: as §1

ELF3 = biological target: T11, ELF3 (Homo sapiens, UniProt P78545 1-371); conditions: protein: recombinant; tags: N-terminal GST; dsDNA, one strand shown
T11 sequence: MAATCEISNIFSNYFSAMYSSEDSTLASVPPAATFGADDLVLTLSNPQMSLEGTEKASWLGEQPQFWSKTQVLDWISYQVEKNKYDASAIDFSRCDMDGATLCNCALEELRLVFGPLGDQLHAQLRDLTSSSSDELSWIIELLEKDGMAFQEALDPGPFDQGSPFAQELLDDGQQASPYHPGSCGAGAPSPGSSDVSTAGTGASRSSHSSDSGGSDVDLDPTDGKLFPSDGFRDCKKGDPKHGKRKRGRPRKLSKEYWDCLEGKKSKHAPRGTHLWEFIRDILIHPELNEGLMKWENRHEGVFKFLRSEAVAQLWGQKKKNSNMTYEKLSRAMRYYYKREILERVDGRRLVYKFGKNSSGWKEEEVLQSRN
Outline: as §1

CRX = CRX (Homo sapiens, UniProt O43186 1-299); conditions: protein: recombinant; tags: N-terminal GST; dsDNA, one strand shown
Sequence of CRX (O43186 whole entry): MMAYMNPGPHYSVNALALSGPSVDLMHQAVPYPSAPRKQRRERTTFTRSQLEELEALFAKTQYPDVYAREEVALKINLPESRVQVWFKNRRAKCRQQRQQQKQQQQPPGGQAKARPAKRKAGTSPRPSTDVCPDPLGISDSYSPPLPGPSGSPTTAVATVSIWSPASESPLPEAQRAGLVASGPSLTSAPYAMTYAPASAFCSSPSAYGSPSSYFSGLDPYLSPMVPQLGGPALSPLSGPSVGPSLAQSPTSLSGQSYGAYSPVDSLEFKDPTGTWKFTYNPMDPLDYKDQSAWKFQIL
Outline: as §1

ETV1 = ETV1 (Homo sapiens, UniProt P50549 1-477); conditions: protein: recombinant; tags: N-terminal GST; dsDNA, one strand shown
Sequence of ETV1 (P50549 whole entry): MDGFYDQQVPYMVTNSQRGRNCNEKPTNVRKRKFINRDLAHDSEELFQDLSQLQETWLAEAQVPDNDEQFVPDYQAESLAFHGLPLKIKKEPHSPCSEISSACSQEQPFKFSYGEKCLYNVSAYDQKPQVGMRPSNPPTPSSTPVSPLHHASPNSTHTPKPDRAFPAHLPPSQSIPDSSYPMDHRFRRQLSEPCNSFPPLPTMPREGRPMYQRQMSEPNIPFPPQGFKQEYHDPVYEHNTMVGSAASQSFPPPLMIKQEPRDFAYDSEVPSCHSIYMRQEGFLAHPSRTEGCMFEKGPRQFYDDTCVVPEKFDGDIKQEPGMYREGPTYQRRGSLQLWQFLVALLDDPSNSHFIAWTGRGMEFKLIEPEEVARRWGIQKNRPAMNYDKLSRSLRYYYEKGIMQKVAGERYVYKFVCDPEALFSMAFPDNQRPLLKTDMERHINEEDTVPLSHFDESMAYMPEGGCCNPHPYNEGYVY
Outline: as §1

Sequence: CCGATA
- binding signal (FLI1): 1.16 fold enrichment (6-mer frequency, TF over GST control)
- binding signal (ELK1): 1.13 fold enrichment (6-mer frequency, TF over GST control)
- binding signal (GABPA): 1.14 fold enrichment (6-mer frequency, TF over GST control)
- binding signal (ERG): 1.14 fold enrichment (6-mer frequency, TF over GST control)
- binding signal (ELF1): 1.17 fold enrichment (6-mer frequency, TF over GST control)
- binding signal (EHF): 1.18 fold enrichment (6-mer frequency, TF over GST control)
- binding signal (SPI1): 1.09 fold enrichment (6-mer frequency, TF over GST control)
- binding signal (SPIB): 1.03 fold enrichment (6-mer frequency, TF over GST control)
- binding signal (ELK3): 1.14 fold enrichment (6-mer frequency, TF over GST control)
- binding signal (FEV): 1.14 fold enrichment (6-mer frequency, TF over GST control)
- binding signal (ETV5): 1.15 fold enrichment (6-mer frequency, TF over GST control)
- binding signal (HSF1): 1.16 fold enrichment (6-mer frequency, TF over GST control)
- binding signal (SPIC): 1.2 fold enrichment (6-mer frequency, TF over GST control)
- binding signal (ELF4): 1.2 fold enrichment (6-mer frequency, TF over GST control)
- binding signal (ELK4): 1.08 fold enrichment (6-mer frequency, TF over GST control)
- binding signal (ETV2): 1.25 fold enrichment (6-mer frequency, TF over GST control)
- binding signal (ELF3): 1.05 fold enrichment (6-mer frequency, TF over GST control)
- binding signal (CRX): 1.27 fold enrichment (6-mer frequency, TF over GST control)
- binding signal (ETV1): 1.16 fold enrichment (6-mer frequency, TF over GST control)
